Hit rate of the full screen: of about 320,000 compounds, about 2,100 (0.66%) were called active. Another 53% or so got no clear call; they are omitted. The sample holds actives, similar compounds and a random draw of the others, so the mix is not that of the screen. Calls come from the whole dose curve; as a rule, active = well fitted inhibition curve with a large enough effect in the signal ratio, with a control signal flat (not every such curve was filed as active); inconclusive = small, poorly fitted or top-dose-only effect, or effect the other way, or a change in a side signal; inactive = flat fitted curve, though single readings scatter; the % refers to the signal ratio.
Potency is the fitted concentration of half-maximal effect.

The experiment in a line: qHTS Assay for Lipid Storage Modulators in Drosophila S3 Cells.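 For cell number change: cells counted by Cell Tracker Red CMTPX staining in the red channel.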 For lipid storage change, negative = inhibition: % is set by controls: 0 for no effect and ±100 for the full control effect. Conditions: BODIPY lipid droplet fluorescence, 18-24 h, cells fed with added oleic acid; cell number change: measured here: cell count max response; series mostly up to 46.1 µM. Put shortly:
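Drosophila S3 cells got compounds at several concentrations plus oleic acid (400 uM solution). Laser-scanning cytometry with 488 nm excitation read lipid droplets at 500-530 nm and cells at 575-640 nm. Percent activity was relative to 20 uM Triacsin C.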
For orientation: Quantitative high-throughput screening tests each substance at several concentrations.
Take `Cc1c(NC(=O)COc2cccc(F)c2)c(=O)n(-c2ccccc2)n1C`: the Potency result was “inactive” and the cell number change worked out at -5.04%.
The like results for `Cc1ccc(N(C(C)C(=O)O)S(=O)(=O)c2c(C)n[nH]c2C)cc1` (stereo not drawn) were, in that order, “inactive” and 2.85%.
For `CN=C1SC(CC(=O)Nc2ccc(F)cc2F)C(=O)N1/N=C/c1ccc(OC(F)F)c(OC)c1` (stereo not drawn) the same measures were “inactive” and 8.82%.
For `COCCN(C(=O)CCC(=O)Nc1cc(C)on1)C(C(=O)NC1CCCC1)c1ccccc1C` (stereo not drawn) the same measures were “inactive” and 7.81%.
`Cc1cccn2c(=O)c3cc(C(N)=S)c(=N)n(CCCN4CCOCC4)c3nc12`: the Potency result was “inactive”.
Consider `COc1ccc(C(C)NC(=O)c2ccc([N+](=O)[O-])cc2)cc1OC` (stereo not drawn), for which the Potency entry was “inactive” and the cell number change was 5.72%.
As for `Cc1ccc(-n2ncc(C(=O)NC3CC3)c2C2CCN(C(=O)OC(C)(C)C)CC2)cc1`, the Potency entry was “inactive” and the cell number change is -12.2%.
For `CC1=NN(C(C#N)c2ccc(F)cc2)C(c2ccccc2)C1` (stereo not drawn) the same measures were “inactive” and -11.4%.
For `Cc1ccc(S(=O)(=O)N2CCC(C(=O)NNS(=O)(=O)c3ccc(Cl)cc3)CC2)cc1` the same measures were “inactive” and 4.8%.
For `CCCCn1c(=O)[nH]c(=O)c2c1nc(-c1ccc(-c3ccccc3)cc1)n2C` the same measures were 3.66 µM (active) and -2.7%.
As to `CCOC(=O)c1nn(-c2ccc(C)c(C)c2)c(=O)c(C#N)c1C`, the Potency result is “inactive” and the cell number change is -19.4%.
For `CCCNC(=O)CSCc1nc(-c2ccc(SC)cc2)oc1C`, the Potency result is “inactive” and the cell number change came to 10.2%.
For `CCOc1c(N2CC(C)OC(C)C2)c(=O)c1=O` (stereo not drawn) the same measures were “inactive” and -16.5%.
For the molecule `O=C(Nc1nc2ccccc2s1)C1CC(=O)N(c2ccc(Br)cc2)C1` (stereo not drawn), the Potency result was “inactive” and the cell number change was 1.03%.
Turning to `O=C(CCN1C(=O)/C(=C/c2ccccc2Cl)SC1=S)Nc1ccccn1`, the Potency was 20.6 µM (active) and the cell number change amounted to -0.66%.
Regarding `Cc1cccc(C)c1OCC(=O)N1CC2(C)CC1CC(C)(C)C2` (stereo not drawn), the Potency result was “inactive” and the cell number change was 24%.
The like results for `O=[N+]([O-])c1cccc(S(=O)(=O)NCCc2ccccc2)c1` were, in that order, “inactive” and -15.1%.
For `COC(=O)CN(c1cccc(OC)c1)S(C)(=O)=O` the same measures were 16.4 µM (active) and -6.69%.
For `COc1ccc(NC(=O)C(=O)Nc2cccc3cccnc23)cc1OC` the same measures were “inactive” and 32.1%.
With `O=C(Nc1c(Cl)ccc2nsnc12)c1ccc([N+](=O)[O-])o1`, the Potency result is “inactive” and the cell number change came to 11.1%.
Turning to `COc1cccc(CNC(=O)CCCNS(=O)(=O)c2cccs2)c1`, the Potency result was “inactive” and the cell number change turned out to be -2.45%.
Take `Cc1ccc(-n2nc(C)c(C(=O)N3CCN(C(=O)c4ccco4)CC3)c2-n2cccc2)cc1`: the Potency was 16.4 µM (active) and the cell number change is -18.3%.
The like results for `CN(C(=O)c1ccc(NC(=O)C2CC=CCC2C(=O)O)cc1)c1ccccc1` (stereo not drawn) were, in that order, “inactive” and 2.31%.
Turning to `Cc1c(C)c2ccc(OCC(=O)Nc3ccccn3)c(C)c2oc1=O`, the Potency result is “inactive” and the cell number change is 15.9%.
The like results for `Cc1ccc(S(=O)(=O)NNC(=O)C2CCN(S(=O)(=O)c3ccc(C)cc3)CC2)cc1` were, in that order, “inactive” and 1.57%.
For `COc1ccc(/C=N/Nc2nc(-c3cccnc3)nc3ccccc23)cc1OC` the same measures were “inactive” and -0.944%.
For `COc1ccc(Br)cc1CNC(=O)CCC(=O)n1nc(C)c2ccccc21` the same measures were “inactive” and -11.3%.
As for `Nc1nc(N2CCN(C(=O)c3ccco3)CC2)nc2ccccc12`, the Potency entry was “inactive” and the cell number change is 7.42%.
The like results for `CCN1CCCC1CNCc1ccc(Cl)cc1Cl` (stereo not drawn) were, in that order, 7.31 µM (active) and -167%.
For `CCN(CC)CC(=O)Nc1ccc(-c2nc3cc(NC(=O)CN(CC)CC)ccc3o2)cc1` the same measures were “inactive” and 0.429%.
On to `COC(=O)CNC(=O)CNC(=O)Nc1ccccc1`, for which the Potency result is “inactive” and the cell number change is 1.69%.
For `CCC(C)NC(=O)c1c(N)n(/N=C/c2ccccn2)c2nc3ccccc3nc12` (stereo not drawn) the same measures were “inactive” and 8.8%.
With `Cc1cc2oc(=O)cc(CNc3ccccc3F)c2cc1O`, the Potency result was “inactive” and the cell number change stood at -14.4%.
In the case of `CC(C)N1C/C(=C/c2cccnc2)C(=O)/C(=C/c2cccnc2)C1`, the Potency was 23.1 µM (active) and the cell number change is -15.1%.
For `C=C(C)Cn1c(CN(C)Cc2ccccc2)nc2c1c(=O)n(C)c(=O)n2C` the same measures were 0.92 µM (active) and -21.1%.
The like results for `CS(=O)(=O)c1ccc(S(=O)CC(=O)OCc2ccccc2)c([N+](=O)[O-])c1` (stereo not drawn) were, in that order, 29.1 µM (active) and -65.2%.
The like results for `COc1cc(=O)[nH]c(SC(C)C(=O)Nc2nc3c(s2)CCCC3)n1` (stereo not drawn) were, in that order, “inactive” and 7.98%.
As for `CC1=NN(C(N)=S)C(=O)C1N=Nc1ccc(S(N)(=O)=O)cc1` (stereo not drawn), the Potency result was “inactive” and the cell number change is 3.52%.
For `CC(=O)Nc1cccc(C(=O)NC2CCCc3c2cnn3-c2ccc(C(C)(C)C)cc2)c1` (stereo not drawn) the same measures were “inactive” and -22.8%.
In the case of `c1ccc(-c2cnn3c(-c4ccccc4)c(-c4ccccc4)nc3n2)cc1`, the Potency is 3.26 µM (active) and the cell number change was -3.03%.
For `CCCCCNC(=O)c1cccnc1SCC(=O)Nc1ccccc1OC` the same measures were “inactive” and -0.809%.
For `COc1ccc(OC)c(S(=O)(=O)Nc2ccc3oc(C)c(C(C)=O)c3c2)c1` the same measures were “inactive” and -9.21%.
The like results for `CCOc1ccccc1NS(=O)(=O)c1ccc2c(c1)n(C)c(=O)c(=O)n2C` were, in that order, “inactive” and -6.25%.
With `Cc1cc(C)cc(NC(=O)CN2CCN(c3ccccn3)CC2)c1`, the Potency was 16.4 µM (active) and the cell number change was determined as -2.33%.
For `COc1ccccc1N1CCN(C(=O)C(=O)c2cn(CC(=O)N3CCCC3)c3ccccc23)CC1` the same measures were “inactive” and -2.59%.
Regarding `O=C(CSc1ccc(-c2ccccn2)nn1)NCc1ccccc1`, the Potency result was “inactive” and the cell number change worked out at 3.17%.
Regarding `CC(C)(C)c1ccc(C(=O)N2CCC3(CC2)NCCc2[nH]cnc23)cc1`, the Potency result was “inactive” and the cell number change was determined as 22.1%.
On to `Cc1cccc(NS(=O)(=O)c2cn(C)c(=O)n(C)c2=O)c1C`, for which the Potency entry is “inactive” and the cell number change is 14.4%.
For `O=S(=O)(NC(=NCCc1ccc(Cl)cc1)c1ccccc1Cl)c1cccs1` the same measures were “inactive” and 1.69%.
Regarding `CC(NC(=O)CCC(=O)NC(C)C1COc2ccccc2O1)C1COc2ccccc2O1` (stereo not drawn), the Potency entry is “inactive” and the cell number change was -1.04%.
The like results for `COCCn1c(=S)[nH]c2cc(C(=O)NCCc3ccccc3)ccc2c1=O` were, in that order, 2.31 µM (active) and -6.13%.
With `CC(C)(C)C(=O)COC(=O)c1cc(S(=O)(=O)N2CCCCC2)ccc1N1CCOCC1`, the cell number change was -8.75% and the lipid storage change, negative = inhibition is -21.4% [at 0.0737 µM] (inactive).
`CCN(CC(=O)Nc1ccccc1OC)C(=O)C1CCCC1`: the Potency entry was “inactive” and the cell number change worked out at -11%.
The like results for `O=C(/C=C/c1ccc([N+](=O)[O-])cc1)c1cccs1` were, in that order, “inactive” and 1.74%.
The like results for `CC1(C)Cc2c(cnn2-c2cccc(F)c2)C(NC(=O)CN2CCCC2=O)C1` (stereo not drawn) were, in that order, “inactive” and -1.15%.
The like results for `O=C(NCc1csc2ccc(Cl)cc12)Nc1ccccc1` were, in that order, “inactive” and -21.1%.
In the case of `COc1cccc(N2CCN(C(=O)CN3C(=O)NC4(CCCC4)C3=O)CC2)c1`, the Potency entry was “inactive”.
As for `Cc1cccc(Nc2nc(N)c([N+](=O)[O-])c(NCCO)n2)c1`, the Potency entry is “inactive” and the cell number change worked out at -0.837%.
In the case of `CC(C)c1onc(C(=O)N2CCCCC2)c1[N+](=O)[O-]`, the Potency was 0.82 µM (active) and the cell number change was -22.7%.
For `Cc1cn(C2CCC(CO)O2)c(=O)[nH]c1=O` (stereo not drawn) the same measures were “inactive” and 27%.

The record behind these values is PubChem BioAssay AID2685 (National Center for Advancing Translational Sciences (NCATS), 2010).
